USP30 block = inhibitors of human USP30 deubiquitinase; purified USP30, Ub-rhodamine cleavage fluorescence; inhibition, % at 25 µM; 5.3% of 47,000 active; AID 1645860, 2021
USP28 block = inhibitors of human USP28 deubiquitinase | Ubiquitin carboxyl-terminal hydrolase 28 (Homo sapiens), Q96RU2 | 3% of 47,000 active | purified USP28, Ub-rhodamine cleavage fluorescence, 30 min | inhibition, % at 25 µM
USP17 inh = inhibitors of human USP17 deubiquitinase. Ubiquitin carboxyl-terminal hydrolase 17-like protein 5 (Homo sapiens), A8MUK1. inhibition, % at 50 µM. 6.5% of 47,000 active. AID 1645855, 2021. purified USP17, Ub-rhodamine cleavage fluorescence, 3 h
OTUD3 inh = inhibitors of human OTUD3 deubiquitinase; OTU domain-containing protein 3 (Homo sapiens), Q5T2D3; purified OTUD3, Ub-rhodamine fluorescence, 2 h; inhibition, % at 25 µM; 0.7% of 47,000 active
Target sequence (Q5T2D3 whole entry, looked up, the tested form may be a part): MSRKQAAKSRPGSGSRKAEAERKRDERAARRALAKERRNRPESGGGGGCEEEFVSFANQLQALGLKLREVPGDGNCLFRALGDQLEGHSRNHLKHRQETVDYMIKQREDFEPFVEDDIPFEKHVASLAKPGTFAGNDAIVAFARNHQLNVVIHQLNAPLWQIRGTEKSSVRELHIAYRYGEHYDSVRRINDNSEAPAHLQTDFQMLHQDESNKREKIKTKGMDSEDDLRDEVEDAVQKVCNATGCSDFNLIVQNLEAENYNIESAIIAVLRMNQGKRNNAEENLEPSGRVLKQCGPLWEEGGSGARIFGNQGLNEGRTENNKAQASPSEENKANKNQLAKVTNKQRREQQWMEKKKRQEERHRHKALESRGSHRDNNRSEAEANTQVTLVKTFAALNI
Hits are given with their value; . = inactive; / = no result shown. Only some compounds are listed: those with a hit (about 12% of all), similar ones and a draw of the others. No stated cut-off is given here; in the data, active means inhibition above about 30%; inactive means the rest.

SMILES	USP30 block	USP28 block	USP17 inh	OTUD3 inh
Cc1cc2cc(CNC(=O)Cc3cccc4ccccc34)ccc2[nH]1	.	.	40	.
CCC(C(=O)Nc1ccc(OC)cc1)n1cnc2ccccc2c1=O (stereo not drawn)	/	/	.	.
COc1ccc(/C=N/OCc2nc3c4c(ncn3n2)Oc2c(c(C)nn2-c2ccccc2)C4c2ccco2)cc1 (stereo not drawn)	42	.	.	.
COc1ccc(NC(=O)c2ccc3c(c2)C2C4CCC(C4)C2C(c2ccccc2)N3)cc1 (stereo not drawn)	39.0	.	.	.
COc1ncccc1C(=O)N1C[C@H]2CC[C@@H](N(C)c3cnccn3)[C@H]2C1	.	.	.	.
COc1ccc(-n2nnnc2CN2CCN(S(=O)(=O)c3ccc(F)cc3)CC2)cc1	.	.	34	.
CC(C)c1nnc(-c2ccc(=O)n(CC(=O)Nc3ccccc3)c2)o1	.	.	/	.
NS(=O)(=O)c1ccc(NC(=O)COC(=O)c2sc3cc(F)ccc3c2Cl)cc1	40.9	34.0	.	.
O=C(COC(=O)c1sc2ccccc2c1Cl)Nc1ccc(F)cc1	.	.	.	.
O=c1[nH]c(C2CCN(S(=O)(=O)c3ccc(S(=O)(=O)NC4CC4)cc3)CC2)nc2c1nnn2Cc1ccccc1	38.7	.	32.8	.
Cc1c(CN2CCC(C(=O)Nc3cccc(-c4cccc(F)c4)c3)CC2)cnn1C	31.2	.	.	.
O=C(c1ncccn1)N1CCCCC1c1ncc(Cc2ccc(F)cc2)o1 (stereo not drawn)	.	.	.	.
CCOc1cccc2sc(N(Cc3cccnc3)C(=O)CCc3ccccc3)nc12	79.8	.	.	.
CCCCCn1c(Sc2ccc(C)cc2)nc2c1c(=O)[nH]c(=O)n2C	52.8	.	34.5	.
COC(=O)c1ccc(N2CCN(C(=O)c3ccccc3)CC2)c(NC(=O)COc2ccccc2Cl)c1	33	.	39	.
COc1ccc(Cl)cc1-c1nc(-c2cccnc2)no1	.	.	35.1	.
Cc1ccc(S(=O)(=O)Nc2cc3[nH]c(=O)[nH]c3cc2C)c(C)c1	.	.	.	.
COc1ccc(-c2cn3c4c(=O)n(C)c(=O)n(C)c4nc3n2CCc2ccccc2)cc1OC	.	.	.	.
CC1(C)OC(=O)[C@]2(C)C[C@@H](C(=O)Nc3ccc(Cl)cc3)[C@@]1(C)N2	.	.	.	.
Fc1ccc(-c2nnc(Cc3nc(-c4ccccc4F)no3)o2)cc1	.	.	.	.
COc1ccc(N=c2oc3ccccc3cc2C(=O)NCC2CCCO2)c(OC)c1 (stereo not drawn)	.	.	.	.
COCCNC(=O)c1cc(-c2ccn(-c3ccccc3)n2)n2ccccc12	.	.	.	.
O=C(CN1CCc2ccccc21)Nc1ccccc1F	.	.	.	.
Cn1c(=O)c2c(nc(SCc3nnc(-c4ccccc4)o3)n2Cc2ccc(F)cc2)n(C)c1=O	62.7	33.0	59.1	.
O=C(Nc1ccc(OC(F)(F)F)cc1)NC1CCCc2ccccc21 (stereo not drawn)	.	.	.	.
SMILES	USP30 block	USP28 block	USP17 inh	OTUD3 inh
Cc1ccccc1CNC(=O)c1cc2occc2c(Nc2ccc(F)cc2)n1	.	.	.	.
Cc1ccc(Cn2nnc3c(=O)[nH]c(C4CCN(C(=O)Cc5ccccc5)CC4)nc32)cc1	.	.	.	.
O=C(NCc1ccco1)N1CCCn2nc(-c3cccnc3)cc2C1	.	.	31	.
Fc1ccccc1CNc1cc(-n2ccnc2)ncn1	.	.	.	.
Cc1ccc(Sc2ncccc2C(=O)Nc2ccnn2Cc2ccncc2)cc1	.	.	.	.
Cc1noc(C)c1-c1ccc(S(=O)(=O)Nc2cccc(F)c2)cc1	.	.	.	.
Cc1ccc(NC(=O)Cn2c(=O)n(CCCCC(=O)NCc3ccco3)c(=O)c3ccccc32)cc1C	.	.	.	.
COc1cccc(CN2CCC3(CC2)OC(C(=O)Nc2ccccc2)Cn2ccnc23)c1 (stereo not drawn)	.	.	.	.
CN(Cc1ccc2c(c1)OCO2)C(C(=O)Nc1ccc(F)cc1)c1ccccc1 (stereo not drawn)	39	.	.	.
Cc1ccc(-c2csc3ncn(Cc4ccco4)c(=O)c23)cc1	.	32.0	.	.
CCC/C=C\C#CC/C=C\CCCCCCCC(=O)O	.	69	63	58
O=C(CN(c1ccc(F)cc1)S(=O)(=O)c1ccccc1)N1CCC(Cc2ccccc2)CC1	.	.	.	.
CCC(C(=O)Nc1c2c(nn1-c1ccc(C)cc1C)CS(=O)(=O)C2)c1ccccc1 (stereo not drawn)	.	.	.	.
NC(=O)c1cccc(OCCOc2ccccc2)c1	49	.	.	.
CC1(C)C=Cc2cc(O)ccc2O1	.	.	40	.
Cc1ccc(CNC(=O)c2cc(=O)nc3sc(N4CCCCCC4)nn23)cc1	31	.	.	.
O=C(CCc1nnc2n(Cc3ccc(Cl)cc3)c(=O)c3ccccc3n12)N1CCOCC1	.	.	.	.
Cc1c(C)n(-c2ccccc2)c2ncn(CC(=O)NCc3ccc(N(C)C)cc3)c(=O)c12	.	.	.	.
COc1cc(NC(=O)c2cc(-c3ccncc3)n(-c3ccccc3)n2)cc(OC)c1	.	40	.	.
COc1ccc(S(=O)(=O)N2CCCCCC2)cc1NC(=O)c1cc(F)cc(F)c1	.	.	.	.
Cc1cc(C)nc(SCCn2c(N3CCC(Cc4ccccc4)CC3)nc3c2c(=O)n(C)c(=O)n3C)n1	56	.	41	.
Cc1ccc(C(=O)NCc2ccc(C(=O)Nc3ccc(C)c(C)c3)o2)cc1	41.7	.	54.1	.
O=C(C1CC1)N1CCC2(C1)c1ccccc1S(=O)(=O)N2Cc1ccc(F)cc1 (stereo not drawn)	36	.	.	.
COc1cnc(CSc2ncccn2)cc1OCC(=O)Nc1cccc(F)c1	32.3	.	.	.
CCOc1ccc(NC(=O)COc2ccc(F)cc2)c2cccnc12	.	.	.	.
SMILES	USP30 block	USP28 block	USP17 inh	OTUD3 inh
O=C(COc1cccc(C(=O)NCc2ccccc2)c1)Nc1ccc(Oc2ccccc2)cc1	56	.	40	40
Cc1nn2c(CNS(=O)(=O)c3ccc(F)cc3)c(C)nc2s1	.	.	.	.
COc1ccc(C(=O)CSc2ccc3nnc(-c4cccnc4)n3n2)cc1	.	.	.	.
O=C(COc1ccccc1F)Nc1ccc2c(c1)CN(C(=O)c1ccco1)CC2	.	41	.	.
O=C(NCc1ccccc1)N1C[C@H]2C[C@H]3[C@](C1)(CN(Cc1ccncc1)S3(=O)=O)O2	.	.	.	.
COc1ccc(NC(=O)N[C@H]2C[C@H]3CN(C)c4ccccc4CN3C2)cc1	.	.	.	.
CC(C)=CCC[C@@](C)(O)[C@@H]1CC[C@@](C)(O)[C@H]1C	33	.	.	.
Cn1c(=O)cc(C(=O)Nc2cc(C(F)(F)F)cc(C(F)(F)F)c2)[nH]c1=O	36.1	.	.	.
O=C(CSc1nc2scc(-c3ccco3)c2c(=O)n1-c1ccccc1)Nc1nsc(-c2ccccc2)n1	.	37	.	.
O=C(N[C@@H]1CC[C@@H](Oc2ccccc2)[C@@H](O)[C@@H]1O)c1cccnn1	.	.	.	.
Cc1cc(C)cc(NC(=O)C2C3C=CC4(O3)C2C(=O)N(C2CC2)C4C(=O)NC2CCCCC2)c1 (stereo not drawn)	.	.	.	.

Screening data: PubChem BioAssay, Buhrlage Lab, Dana-Farber Cancer Institute and Novartis Institutes for BioMedical Research (Cambridge, Mass)
